Source: PubChem BioAssay AID743150 (Broad Institute, 2013)
Measured potencies and affinities stand elsewhere. Values without a mark were called inactive. No rule for the calls is given here.

Assay: cytotoxicity in OVCAR4 cells, dose response, cytotoxicity control for PAX8 inhibitor project, cell-based, plate reader, dry powder, SA11 (AID 743150)
Conditions: series mostly up to 35 µM; activity change, negative = cytotoxicity: at the top concentration

Structure (SMILES)	activity change, negative = cytotoxicity
COc1ccccc1C#Cc1ccc([C@@H]2[C@@H](C#N)N(C(=O)C3CCCCC3)[C@H]2CO)cc1	9.35%
CCc1ccc(/C=C2\SC(=S)N(CCCC(=O)N(CCO)c3ccccc3)C2=O)cc1	-71.7% [at 50 µM]
COc1cccc(C#Cc2ccc([C@H]3[C@@H](CO)N(C(=O)c4ccccn4)[C@H]3C#N)cc2)c1	0.618%
CCCC#Cc1ccc([C@@H]2[C@@H](C#N)N(C(=O)C3CCCCC3)[C@H]2CO)cc1	7.79%
N#C[C@H]1[C@@H](c2ccc(C3=CCCC3)cc2)[C@@H](CO)N1C(=O)NC1CCCCC1	-6.6%
C[C@@H]1CN([C@H](C)CO)C(=O)CCCn2cc(nn2)CO[C@H]1CN(C)C(=O)Nc1ccc(-c2cccs2)cc1	22.7%
C[C@H](CO)N1C[C@H](C)[C@@H](CN(C)S(=O)(=O)c2ccc(-c3ccccc3)cc2)OCc2cn(nn2)CCCC1=O	16.7%
COc1ccc(S(=O)(=O)Nc2ccc3c(c2)CC(=O)N([C@@H](C)CO)C[C@@H](C)[C@@H](CN(C)Cc2ccc(-c4ccccc4)cc2)O3)cc1	-8.32%
C[C@H]1CN([C@@H](C)CO)C(=O)CCCn2nncc2CO[C@@H]1CN(C)C(=O)Nc1ccc(-c2cccs2)cc1	32.7%
C[C@H](CO)N1C[C@H](C)[C@@H](CN(C)S(=O)(=O)c2ccc(Cl)cc2)OCCCC[C@H](C)Oc2ccc(NS(=O)(=O)c3ccccc3)cc2C1=O	-9.96%
O=C(C[C@H]1CC[C@H]2[C@@H](COC[C@@H](O)CN2S(=O)(=O)c2cccc(Cl)c2)O1)Nc1ccc(-c2ccccc2)cc1	-2.05%
